High-throughput results: PubChem, National Center for Advancing Translational Sciences (NCATS)
AID923 = qHTS Assay for Allosteric/Competitive Inhibitors of Caspase-1: Spectroscopic Profiling in AFC Spectral Region; compound fluorescence, AFC spectral region (405/520 nm); Potency, µM (top dose mostly 57.5 µM), for inactives: at the highest dose fluorescence increase, usual class: activators; 75,000 compounds, 1.1% hits; AID 923, 2007; further: potency means the concentration at half of the fitted maximal effect; 0% is about no effect
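Compound autofluorescence profiled at 405 nm ex/520 nm em during kinetic caspase 1 run (50 nM enzyme, 5 uM Ac-WEHD-AFC, HEPES pH 7.5, 10 mM DTT). Titration up to 57 uM; baseline from regression intercept, normalized to AFC standard curve.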
A350 autofl = compounds fluorescent in Alexa 350 spectral region; Compound autofluorescence, 340/450 nm, Alexa 350 dye-equivalents; active compounds read high; max dye-equivalent concentration, M; 59,000 compounds, 11% hits; in the data active means max dye-equivalent concentration above about 10 nM; inconclusive means mostly about 1.1 nM to 9.6 nM
HADH2 inhib = blocks human hydroxyacyl-CoA dehydrogenase type II. AID 886. 73,000 compounds, 3.4% hits. Potency, µM (series often up to 57.1 µM), for inactives: at the highest dose activity change, negative = inhibition, usual class: inhibitors. recombinant HADH2, NADH fluorescence, beta-hydroxybutyryl-CoA; further: potency means the concentration at half of the fitted maximal effect; on the % scale 0 is the no-effect control and ±100 the full control effect; nearly all actives have a fitted effect of over 60% in size
Target sequence (Q99714 whole entry, looked up, one chain of several): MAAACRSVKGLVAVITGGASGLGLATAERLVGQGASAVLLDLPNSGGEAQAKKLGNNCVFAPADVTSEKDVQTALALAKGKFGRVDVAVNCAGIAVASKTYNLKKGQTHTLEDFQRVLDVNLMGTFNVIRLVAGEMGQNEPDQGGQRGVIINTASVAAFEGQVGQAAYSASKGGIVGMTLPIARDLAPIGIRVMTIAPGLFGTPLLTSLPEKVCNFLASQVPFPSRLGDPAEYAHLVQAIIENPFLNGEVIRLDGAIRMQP
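20 nM HADH2 + cpd, 15 min RT; add 1 mM NAD+/90 uM beta-hydroxybutyryl-CoA; kinetic fluorescence 360/450 nm, 4 min. Tris-HCl pH 9.0, 0.01% Tween-20.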
4-MU autofl = compounds fluorescent in 4-MU spectral region; compound autofluorescence, 340/450 nm, 4-MU equivalents; active compounds read high; max dye-equivalent concentration, M; 59,000 compounds, 11% hits; AID 589; in the data active means max dye-equivalent concentration above about 10 nM; inconclusive means mostly about 1.1 nM to 9.6 nM
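Compounds in 100 mM Tris, pH 8.0, sat 15 min at room temperature before fluorescence was read at 340 nm excitation/450 nm emission; a per-plate six-point 4-MU standard curve converted signals to dye-equivalent concentration at each compound concentration.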
HSD17B inh = blocks hydroxysteroid 17-beta dehydrogenase activity; Q99714; Potency, µM (doses to about 57.1 µM), without a hit: at the highest dose activity change, negative = inhibition, most hits filed as inhibitors; 75,000 compounds, 7.6% hits; recombinant HSD17B10, NADH fluorescence kinetic;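 further: the protocol describes HADH2 (HSD17B10) and not the HSD17B4 of the title; potency means the concentration at half of the fitted maximal effect; on the % scale 0 is the no-effect control and ±100 the full control effect; nearly all actives have a fitted effect of over 70% in size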
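Enzyme plus compound, 15 min room temperature; substrate mix added (NAD+ 1 mM, beta-hydroxybutyryl-CoA 90 uM final); plates read kinetically for NADH fluorescence. HADH2 was His-tagged, E. coli-derived, 20 nM.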
CRE Fsk mod = alters forskolin-stimulated CRE reporter signaling in CHO cells. CHO CRE-bla reporter (cAMP response element driving beta-lactamase), forskolin EC10, beta-lactamase ratio. Potency, µM (series often up to 38.2 µM), for inactives: at the top dose activity change, negative = inhibition, hits mostly activators. 71,000 compounds, 2.5% hits. AID 662; active means well fitted activation curve with a large enough effect in the signal ratio, with a control signal flat, not every such curve was filed as active; inconclusive means small, poorly fitted or top-dose-only effect, or effect the other way, or a change in a side signal; the % refers to the signal ratio; further: potency means the concentration at half of the fitted maximal effect; % of control where 0% means no effect
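Cells were plated overnight at 37 °C, exposed to compound titrations plus EC10 NKH 477 for 3 h, then given CCF4 dye for 2 h at room temperature. Blue/green (460/530 nm) ratio was converted to %Activity and AC50 values calculated.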
* = called active by the depositor; i = inactive; ? = inconclusive; · = not tested or not shown; ! = not active in a repeat; [ ] = dose if it differs, or a comment. Rows were chosen to be rich in hits. Some 14% of all compounds tested hit in one or more screens of this group. Unless noted, the call rests on the fitted dose curve; in most records, active means well fitted curve in the direction sought with a large enough effect; inconclusive means small, poorly fitted or top-dose-only effect, or another doubt; inactive means no such curve, though single readings can be large; an effect the other way counts as inactive or inconclusive.

SMILES | AID923 | A350 autofl | HADH2 inhib | 4-MU autofl | HSD17B inh | CRE Fsk mod
C/C(=N/O)c1ccc2cc(Br)c3ccccc3c2c1 | 4%[11.5 µM] | i | 24%[11.4 µM] | i | -1%[11.4 µM] | 6%[7.6 µM]
CC(=O)Nc1cc2c(cc1C(C)=O)OCCO2 | 2% | 4.1e-08M* | -13% | 3.5e-08M* | ? | ?
N#Cc1ccc(CN2CCCC3(CCN(C(=O)c4cc(C(F)(F)F)cc(C(F)(F)F)c4)CC3)C2)cc1 | 0% | i | 6% | i | 4% | 7%
CCN1CCCC1Cn1c(-c2ccccc2)nc2c(NCCOC)nc(C)nc21 (centres undefined) | -2% | · | ? | · | 25µM* | -20%
COCCNC(=O)C(c1ccc(C)o1)N(C(=O)c1snc(C(N)=O)c1N)c1cc(C)cc(C)c1 (centres undefined) | 6% | 9.8e-08M* | -14% | 1.1e-07M* | ? | 1%
CCOC(=O)CNC(=O)c1cn(CC)c(=O)c2cc(OC)c(OC)cc12 | 0% | ? | -3% | ? | -3% | 5µM*
CCc1ccc(OCC(=O)N(C)C)c(Br)c1 | -3% | i | -1% | i | 9% | 4%
CC1CC(=O)c2cnc(NCc3ccco3)nc2C1 (centres undefined) | 1% | 1.4e-08M* | 10% | 1.1e-08M* | 3% | 18%
O=C(c1ccc(Br)o1)N(Cc1ccccc1)c1ccccn1 | -2% | · | -2% | · | 8% | 3%
COc1ccc(-c2noc(-c3cccc(Cl)c3)n2)cc1OC | 2% | i | 2% | i | -17% | 2%
COC(=O)c1c(NC(=O)c2ccc(Br)s2)sc2c1CCC2 | 8% | 1e-08M* | ? | 1.2e-08M* | ? | -3%
Cc1ccc([C@@]2(C)CC/C(=N/N=C3\CC[C@](C)(c4ccc(C)c(C)c4)c4cc(C)c(C)cc43)c3cc(C)c(C)cc32)cc1C | -2%[11.5 µM] | 7.3e-08M* | 7%[11.4 µM] | 5.9e-08M* | -2%[11.4 µM] | 5%[7.6 µM]
CO[C@H]1COC(=O)C/C=C\[C@H](C)[C@@H](OC)COC(=O)[C@H](Cc2ccccc2)NC(=O)C/C=C\[C@@H]1C | -1%[11.5 µM] | · | 1%[11.4 µM] | · | -1%[11.4 µM] | ·
O=C(c1ccncc1)N1CCC2(CC1)CN(c1cccc(-c3ccccc3)c1)C2 | -4% | i | -23% | i | 25µM* | 4%
Cc1noc(C)c1C(=O)Nc1sc(C)c(-c2ccccc2)c1C#N | 4% | 2.6e-08M* | -2% | 2.5e-08M* | -4% | ?
COC(=O)c1c(NC(=O)CN2CCCC(C)C2)c2c(C)cccc2n1C (centres undefined) | -1% | i | 7% | i | -25% | -7%
O=C(CSc1nc2ccccc2o1)c1cc2ccccc2oc1=O | 18% | 1.1e-08M* | -20% | ? | ? | -14%
C=C1C(=O)O[C@@H]2[C@@H]1CC/C(C)=C\CC[C@@]1(C)O[C@H]21 | -3%[25.7 µM] | 3e-08M*! | -13%[25.6 µM] | 3e-08M*! | -3%[25.6 µM] | ?
Cc1cc(SCC(=O)c2ccccc2)nc2ccccc12 | 3%[11.5 µM] | i | -12%[11.4 µM] | i | 0%[11.4 µM] | 4%[7.6 µM]
N#Cc1c(NC(=O)CSc2ncnc3sccc23)oc(-c2ccco2)c1-c1ccco1 | 1% | i | 16µM* | i | 20µM* | ?
O=C(c1cc(-c2ccccc2)nc2ccccc12)N1CCOCC1 | 4% | · | 1% | · | -3% | 5%
CCOC(=O)c1cc2sccc2n1CC(=O)N1CCCC1 | -1% | i | -1% | i | -2% | -2%
COc1ccc(C2C3=C(CCCC3=O)Nc3nc(C(F)(F)F)nn32)cc1OC (centres undefined) | -1% | 7.2e-08M* | -27% | 8e-08M* | 25µM* | ?
Cc1ccc2nc(SCC(=O)NCC3CCCO3)c(C#N)cc2c1 (centres undefined) | 4% | 1.5e-08M* | 8% | 1.5e-08M* | -13% | -2%
CC(C)=NOCc1ccc(-c2cc(-c3ccccc3)no2)cc1 | -3%[11.5 µM] | · | 0%[11.4 µM] | · | -1%[11.4 µM] | ·
CCC(C)=O | 3% | · | -2% | · | 2% | -7%
C1=Nc2c(Nc3ccccc3)ncnc2Oc2ccccc21 | -3% | ? | -4% | i | 2% | 18%
